# Assay results published in PubChem BioAssay.
# Calls of active or inactive are those of the source. Unless noted, no rule for the calls is given here.
# Experiments:
# [1] = HepG2 liver cancer cell viability effects, profiling panel, resazurin fluorescence, 24 h, PK04 Diversity Set (AID 1172); settings: higher = more signal
# [2] = basal S. cerevisiae growth modulation, no modifier, primary screen, OD600, strain BY4716, 24 h, basal condition (AID 1173); settings: OD600, 24 h, higher = more signal, called active from +8 up or from −8 down
# [3] = MM1S myeloma cell viability, profiling panel, resazurin fluorescence, basal, 24 h, PK04 Diversity Set (AID 1174); settings: higher = more signal, called active from +8 up or from −8 down;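 also: MM1S multiple myeloma cell line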
# [4] = target: Dihydroorotate dehydrogenase (quinone), mitochondrial (Plasmodium falciparum (isolate 3D7)) (UniProt Q08210); test: PfDHODH enzyme inhibitors, primary screen, biochemical, C-terminal His tag, absorbance 600 nm (AID 1175); settings: DCIP absorbance 600 nm, higher = more signal, called active from +8 up or from −8 down;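 also: recombinant parasite enzyme with a five histidine tag at its C terminus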
# [5] = P. aeruginosa biofilm formation inhibitors, primary screen, strain PAO1, LB-PBS medium, absorbance 600 nm (AID 1176); settings: P. aeruginosa PAO1 growth/biofilm, A600, 12 h; higher = more signal
# [6] = S. cerevisiae RM11-1a growth modifiers, primary screen, strain RM11-1a, OD600, basal, 24 h (AID 1177); settings: OD600, 24 h, higher = more signal, called active from +8 up or from −8 down;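 also: cultures grown under basal conditions with no added stressor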
# [7] = E. coli acrAB mutant growth effects, primary screen, E. coli filamentation inducers, strain DRC39, OD650, 24 h (AID 1178); settings: higher = more signal, called active from +8 up or from −8 down;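 also: growth measured as culture turbidity by optical density at 650 nm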
# [8] = E. coli acrAB mutant growth effects, primary screen, E. coli filamentation inducers, strain DRC39, OD650, 48 h (AID 1179);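 also: screen aims at cell division blockers that make cells filament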; settings: E. coli DRC39 delta-acrAB growth, higher = more signal, called active from +8 up or from −8 down
# [9] = RPMI8226 myeloma cell viability, profiling panel, resazurin fluorescence, basal, 24 h, PK04 Diversity Set (AID 1180); settings: higher = more signal;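 also: RPMI8826 multiple myeloma cell line at 5000 cells per well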
# [10] = target: E3 ubiquitin-protein ligase XIAP (Homo sapiens) (UniProt P98170); test: XIAP binders, primary screen, biophysical, small-molecule microarray, fluorescence 635 nm (AID 1181); settings: small-molecule microarray binding, higher = more signal;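 also: score merges 667 nm emission and signal to noise over triplicate slides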
# [11] = system: XIP peptide (Xip251-270) binding; test: small-molecule binders of XIP peptide, primary screen, biochemical, small-molecule microarray, fluorescence 635/667 nm, 0.1 µg/mL protein (AID 1182); settings: fluorescent protein binding, 635 nm, higher = more signal, called active from +8 up or from −8 down
# XIP peptide (Xip251-270) = test: small-molecule binders of XIP peptide, primary screen, biochemical, small-molecule microarray, fluorescence 635/667 nm, 0.5 µg/mL protein (AID 1183); settings: small-molecule microarray binding, fluorescence 635 nm; higher = more signal
# [12] = Plasmodium falciparum growth inhibition, primary screen, strain 3D7, DAPI fluorescence, 100 nL (AID 1184);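 also: parasites grown inside human red blood cells in medium with human serum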; settings: P. falciparum 3D7 growth, 3 d, higher = more signal
# [13] = target: Homeobox protein Hox-A13 (Mus musculus) (UniProt Q62424); test: inhibitors of HoxA13-DNA binding, primary screen, biochemical, fluorescence polarization, labeled oligonucleotide (AID 1185); settings: 15 min, higher = more signal, called active from +8 up or from −8 down
# [14] = inhibitors of hydroxyurea-induced Chk1 phosphorylation, primary screen, imaging, HeLa, phospho-Chk1 antibody, percent positive cells (AID 1186); settings: hydroxyurea-induced phospho-Chk1 immunofluorescence imaging, higher = more signal
# [15] = inhibitors of hydroxyurea-induced Chk1 phosphorylation, primary screen, imaging, HeLa, phospho-Chk1 nuclear intensity (AID 1187); settings: hydroxyurea-induced phospho-Chk1 immunofluorescence imaging, higher = more signal
# Dihydroorotate dehydrogenase (quinone), mitochondrial (Plasmodium falciparum (isolate 3D7)), sequence (Q08210 whole entry, looked up): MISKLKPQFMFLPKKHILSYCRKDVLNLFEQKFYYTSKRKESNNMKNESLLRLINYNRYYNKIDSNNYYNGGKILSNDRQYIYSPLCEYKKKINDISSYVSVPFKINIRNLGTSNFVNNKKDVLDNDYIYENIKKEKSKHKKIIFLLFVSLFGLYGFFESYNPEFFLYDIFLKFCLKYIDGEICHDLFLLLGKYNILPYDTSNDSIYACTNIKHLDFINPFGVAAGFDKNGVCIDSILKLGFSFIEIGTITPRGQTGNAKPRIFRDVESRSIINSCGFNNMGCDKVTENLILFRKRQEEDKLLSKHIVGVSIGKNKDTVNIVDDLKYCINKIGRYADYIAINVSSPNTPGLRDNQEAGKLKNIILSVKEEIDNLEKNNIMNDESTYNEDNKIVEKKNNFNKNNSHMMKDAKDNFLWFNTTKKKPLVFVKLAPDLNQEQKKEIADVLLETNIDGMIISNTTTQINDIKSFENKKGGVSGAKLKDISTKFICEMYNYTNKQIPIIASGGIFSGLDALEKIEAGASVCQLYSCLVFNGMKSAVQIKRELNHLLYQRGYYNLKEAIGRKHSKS
# E3 ubiquitin-protein ligase XIAP (Homo sapiens), sequence (P98170 whole entry, looked up): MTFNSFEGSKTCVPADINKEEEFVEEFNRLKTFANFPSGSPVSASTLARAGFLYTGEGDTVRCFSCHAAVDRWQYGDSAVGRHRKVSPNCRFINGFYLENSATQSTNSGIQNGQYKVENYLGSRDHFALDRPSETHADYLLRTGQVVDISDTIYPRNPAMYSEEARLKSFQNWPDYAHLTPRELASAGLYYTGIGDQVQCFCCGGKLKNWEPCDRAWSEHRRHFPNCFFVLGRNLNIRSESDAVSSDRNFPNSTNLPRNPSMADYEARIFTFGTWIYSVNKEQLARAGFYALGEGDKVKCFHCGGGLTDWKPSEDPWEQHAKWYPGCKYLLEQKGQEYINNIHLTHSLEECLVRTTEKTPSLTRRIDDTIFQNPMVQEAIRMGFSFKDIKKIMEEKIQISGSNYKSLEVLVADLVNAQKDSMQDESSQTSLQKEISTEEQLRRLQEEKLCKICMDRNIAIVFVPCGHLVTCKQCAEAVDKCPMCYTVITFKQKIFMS
# Homeobox protein Hox-A13 (Mus musculus), sequence (Q62424 whole entry, looked up): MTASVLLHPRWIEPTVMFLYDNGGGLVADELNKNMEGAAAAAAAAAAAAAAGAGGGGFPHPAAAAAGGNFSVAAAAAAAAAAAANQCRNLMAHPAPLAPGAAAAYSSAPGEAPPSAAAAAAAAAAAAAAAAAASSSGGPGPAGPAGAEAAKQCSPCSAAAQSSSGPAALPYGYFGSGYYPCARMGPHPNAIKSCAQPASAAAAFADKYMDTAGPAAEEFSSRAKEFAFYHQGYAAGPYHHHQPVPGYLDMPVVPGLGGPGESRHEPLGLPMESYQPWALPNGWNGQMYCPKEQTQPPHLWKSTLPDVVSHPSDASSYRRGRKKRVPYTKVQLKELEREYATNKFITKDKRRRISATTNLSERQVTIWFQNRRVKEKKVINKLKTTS
Compound,z-score [1],z-score [2],z-score [3],composite z-score [4],z-score [5],z-score [6],z-score [7],z-score [8],z-score [9],composite z-score [10],composite z-score [11],composite z-score (XIP peptide (Xip251-270)),z-score [12],z-score [13],z-score [14],z-score [15]
COCCCN1C(=O)[C@@]2(Cc3ccccc31)c1ccccc1C(=O)N(Cc1ccccc1C(F)(F)F)[C@H]2c1ccc(CO)cc1,0.0531,0.947 (inactive),-0.0554 (inactive),-20.2 (active),4.64 (inactive),-0.305 (inactive),0.0576 (inactive),-0.297 (inactive),0.0241,-0.0373,-0.219 (inactive),0.55,-0.698,-0.825 (inactive),0.25 (inactive),0.49 (inactive)
C[C@]1(C(=O)NC2CC2)c2ccccc2C(=O)N(Cc2cc(C(F)(F)F)cc(C(F)(F)F)c2)[C@H]1c1ccc(CO)cc1,0.546,-0.66 (inactive),0.43 (inactive),0.262 (inactive),-0.506 (inactive),0.558 (inactive),1.11 (inactive),0.833 (inactive),0.367,-0.0646,1.56 (inactive),0.849,-0.895,-3.26 (inactive),-0.66 (inactive),-0.479 (inactive)
C=CCNC(=O)[C@H]1[C@@H]2C(=O)O[C@@H](c3ccccc3)[C@@H](c3ccccc3)N2[C@@H](c2ccccc2OCCO)[C@]12C(=O)Nc1ccc(C#CC3=CCCCC3)cc12,-2.93,1.97 (inactive),-8.87 (active),0.266 (inactive),1.89 (inactive),3.11 (inactive),-0.639 (inactive),-0.0547 (inactive),-7.09,0.112,-0.274 (inactive),0.769,-2.06,2.46 (inactive),-0.333 (inactive),-0.739 (inactive)
CC[C@@H]1C=C(C(=O)O)[C@H](c2ccco2)N1S(=O)(=O)c1ccc(C)cc1,-0.456,0.538 (inactive),-0.283 (inactive),0.267 (inactive),0.449 (inactive),-0.0109 (inactive),-0.721 (inactive),0.34 (inactive),-0.88,0.124,3.88 (inactive),-0.265,-0.761,-4.78 (inactive),0.186 (inactive),0.162 (inactive)
COc1ccc([C@H]2OC[C@@H]3CC4(CC=CC4)C(=O)N32)cc1,-0.876,-0.897 (inactive),0.305 (inactive),-0.177 (inactive),-0.0634 (inactive),0.504 (inactive),-0.632 (inactive),-0.688 (inactive),0.012,-0.0118,-0.302 (inactive),0.345,0.301,-0.0645 (inactive),0.0257 (inactive),-0.452 (inactive)
CCCCc1cn(C[C@H](Cc2ccccc2)NC(=O)N[C@H](CO)CCc2oc(C(C)=O)c(C(=O)OC)c2C(=O)OC)nn1,-0.013,-2.38 (inactive),0.465 (inactive),-2.83 (inactive),-0.44 (inactive),-0.728 (inactive),0.916 (inactive),0.646 (inactive),-0.185,0.276,0.703 (inactive),0.512,-1.92,-4.73 (inactive),-0.185 (inactive),-0.228 (inactive)
